CaV13 ICDI inh: Disruptors of the CACNA1D IQ motif to Ca2+-dependent inactivation inhibitor domain association, primary screening, Förster resonance energy transfer in intact living …; HEK cells, CFP/YFP FRET ICDI-IQ, plate reader, 10 min; percent FRET-ratio fall versus neutral wells; 0.098% of 340,000 active; inhibition, % at 12.3 µM;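 active = mean replicate inhibition of at least 30% and at least 1% of replicates passing that level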;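 note: 0% = median of the neutral control wells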
NPR1 activator: GC-A (human) enzyme activation; 0.14% of 370,000 active; activation, % at 10 µM; HEK293 GC-A cells, cGMP TR-FRET, EC30 ANP; 0% at EC30 ANP, 100% saturating ANP; in the data active = activation above about 40%
Rin1 Abl inh: inhibitors of human Rin1-Abl protein interaction | 0.4% of 360,000 active | P00519+Q13671 | TR-FRET Rin1/Abl binding, biochemical | inhibition, % at 7.35 µM; in the data active = inhibition above about 5%, passing the limit was not always enough
NPR2 activator: GC-B (human) receptor activation; HEK293-GC-B cells, CNP EC30, cGMP TR-FRET; 0% at EC30 CNP, 100% saturating CNP; activation, % at 10 µM; 0.11% of 370,000 active;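 active = activation at 10 µM reaching about 35% in either raw or pattern-adjusted values, limit read from the data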
Rin1-Abl confirm: confirmation of inhibitors of human Rin1-Abl interaction; shares compounds with Rin1 Abl inh; TR-FRET Rin1-Abl binding, purified proteins; inhibition, % at 7.35 µM; 49% of 1,300 active
GFP quencher: GFP fluorescence interference artifact; 8.5% of 1,300 active; inhibition, % at 6.75 µM; inhibitors/quenchers counterscreen; AID 602125; shares compounds with Rin1 Abl inh;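 note: ABL1-eGFP fusion protein alone without its partner RIN1-SBP; 0% = protein with vehicle and 100% = wells lacking protein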
GFP quench DR: counter-screen for Rin1-Abl inhibitors: GFP quenchers, dose response; IC50, µM; 230 tested, under 10 active; GFP fluorescence interference/quenching counterscreen; shares compounds with Rin1 Abl inh; call rule not given here;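 note: ABL1-eGFP fusion protein alone without its RIN1 binding partner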
* marks the source's active call; other numbers are inactive results; . = no result given. The list is not random: actives were taken first. Their share in the collection is about 0.67%. Cut-off read from the data, not from the text of the source, unless noted: active = inhibition above about 6.5%; inactive = the rest.

SMILES	CaV13 ICDI inh	NPR1 activator	Rin1 Abl inh	NPR2 activator	others
O=C(CN1C(=O)[C@@H](Cc2ccccc2)N=C(c2ccccc2)c2ccccc21)NC1CCCCC1	.	-21	.	-27
COC(=O)c1c(C)n(Cc2ccccc2)c2ccc(O)cc12	-11	80*	0	5
Cc1c(C(=O)C(=O)N2CCOCC2)c2ccccc2n1Cc1ccccc1	-2	4	-6	3
COc1cc(C(c2c(C)[nH]n(-c3ccccc3)c2=O)c2c(C)[nH]n(-c3ccccc3)c2=O)cc(OC)c1OC	-8	13	9.7*	-1
CCn1nc(/C=C/c2ccccc2)nc2c(=O)n(C)c(=O)nc1-2	-5	2	26*	12	Rin1-Abl confirm=40*;GFP quencher=2;GFP quench DR=>68
COC(=O)C1(N(C)c2ccccc2)CCN(Cc2ccccc2)CC1	.	4	.	1
CCOP(=S)(OCC)Oc1cc(C)nc(C(C)C)n1	-4	2	-2	74*
O=C(CN1C(=O)[C@@H](Cc2c[nH]c3ccccc23)N=C(c2ccccc2)c2ccccc21)NC1CCCCC1	.	-4	.	-3
Oc1ccc(/C=N/NP(=S)(c2ccccc2)c2ccccc2)c(O)c1O	-4	-6	16*	1	Rin1-Abl confirm=9.0*;GFP quencher=5
NCCc1cc(O)c(O)cc1O	-6	-1	39*	-5	Rin1-Abl confirm=41*;GFP quencher=8.7*
CN1C(=O)[C@@]23C[C@]4(c5c[nH]c6ccccc56)c5ccccc5N(S(=O)(=O)c5ccccc5)[C@@H]4N2C(=O)[C@@H]1SS3	.	-17	.	13
CO[C@H]([C@H](C)/C=C/N(C)C=O)[C@@H](C)C(=O)CC[C@H](C)[C@H](O)[C@H](C)[C@H]1OC(=O)/C=C/C(C)=C/[C@H](O)[C@H](OC)C[C@@H]2C=CC[C@@H](C[C@H](OC)[C@@H](CO)[C@@H](OC)C[C@@H](OC)[C@@H]1C)O2	.	-27	.	-29
CC(=O)c1c(C)n(Cc2ccccc2)c2ccc(O)cc12	-1	74*	-1	15
c1cc2c(cc1[C@H]1OC[C@H]3[C@@H]1CO[C@H]3c1ccc3c(c1)OCO3)OCO2	11	0	1	1
CCn1nc(-c2cccs2)nc2c(=O)n(C)c(=O)nc1-2	.	.	20*	.
O=c1[nH]c2ccccc2n1C1CCN(C(c2ccnc3ccccc23)c2nnnn2-c2ccc3c(c2)OCCO3)CC1 (centres undefined)	-5	1	45*	4	Rin1-Abl confirm=32*;GFP quencher=0;GFP quench DR=>67
CN1c2ccc(Br)cc2[C@H]2NCC[C@H]2[C@H]1CO	.	-4	.	-3
CCOP(=O)(OCC)C(NC(=O)c1ccccc1)C(Cl)(Cl)Cl (centres undefined)	-5	2	0	1
Cc1ccc(/C=C2\C(=O)NC(=S)N(c3ccc(F)cc3)C2=O)o1	-6	1	5	3
O=C1NC2NC(=O)N([N+](=O)[O-])C2N1 (centres undefined)	-20	-2	8.7*	-2	Rin1-Abl confirm=8.6*;GFP quencher=0
COc1cc2c(cc1OC)[C@@H]1C(=O)c3ccc4c(c3O[C@@H]1CO2)C[C@H](C(C)C)O4	2	-3	3	-6
COc1cc2c(cc1OC)[C@H]1C(=O)c3ccc4c(c3O[C@H]1CO2)C[C@@H](C(C)(C)O)O4	-11	56*	1	3
N#CC1=C(N)Oc2cc(O)ccc2C1c1ccc2c(c1)OCO2 (centres undefined)	144*	44*	-3	7
c1cncc(-c2ccc3n2Cc2cnnn2-c2ccccc2-3)c1	.	-1	.	1
C=COCCn1c(C)c(C(=O)OCC)c2cc(O)ccc21	-5	1	-4	-4
SMILES	CaV13 ICDI inh	NPR1 activator	Rin1 Abl inh	NPR2 activator	others
N#CCC[C@H]1CC[C@]2(CCCN(Cc3ccccn3)C2)O1	.	2	.	0
CC(C)OP(=O)(O)NC(=O)c1ccccc1	167*	0	-2	3
Cc1ccc(N2C(=O)/C(=C/c3ccc(CN(CCC#N)S(C)(=O)=O)o3)C(=O)NC2=S)cc1	.	.	5.2*	.
COc1ccc(-n2nnnc2C(CCSC)N2CCC(n3c(=O)[nH]c4ccccc43)CC2)cc1 (centres undefined)	-3	-2	13*	-5	Rin1-Abl confirm=8.2*;GFP quencher=-1
CCOC(=O)c1ccc(NC(=O)NC2CC3CCC(C2)N3)cc1 (centres undefined)	3	5	18*	1	Rin1-Abl confirm=26*;GFP quencher=0;GFP quench DR=>68
CN1C(=O)C(=Cc2ccc(SC3CCCCC3)o2)C(=O)N(C)C1=O	-4	47*	3	-2
O=C(NC(Cc1ccccc1)P(=O)(O)Oc1ccccc1)OCc1ccccc1 (centres undefined)	.	1	.	1
COc1ccccc1N1C(=O)NC(=O)/C(=C\c2cnn(-c3ccccc3)c2)C1=O	-5	52*	2	11
CCOC(=O)c1c(C)n(Cc2ccccc2)c2ccc(O)cc12	.	86*	0	5
COc1cc(O)c2c(c1)/C=C/C[C@H](O)[C@H](O)[C@@H](O)/C=C/C[C@H](C)OC2=O	.	2	.	-3
CCCCCCn1c(N)c(C(=O)NCCN2CCOCC2)c2nc3ccccc3nc21	.	28	-2	36*
N#CC1c2ccccc2-n2nncc2CN1C(=O)c1cccnc1 (centres undefined)	.	2	.	8
COc1cc2c(ccc3cc(OC)c(OC)c(O)c32)cc1O	.	-2	21*	1	Rin1-Abl confirm=17*;GFP quencher=6;GFP quench DR=>68
O=C(O)c1cccc2c1NC(C(=O)O)C1CC(Sc3ccccc3[N+](=O)[O-])C(Cl)C21 (centres undefined)	-4	-12	11*	-27	Rin1-Abl confirm=5;GFP quencher=20*
Cc1ccccc1CCC[C@H](CC1CCCCC1)CN(C)C(=O)Oc1ccccc1	.	-4	.	-1
C[C@]12CCC3C(C(=O)C[C@H]4C[C@@H](O)CC[C@]34C)C1CCC2=O (some centres undefined)	-16	4	21*	3	Rin1-Abl confirm=20*;GFP quencher=-1;GFP quench DR=>68
COc1ccc(-n2c(/C=C/c3ccc(O)cc3)nc3ccccc3c2=O)cc1	-27	-5	-3	8
Brc1csc(N2CCNCC2)n1	.	2	.	2
Oc1ccccc1/C=N/NP(=S)(c1ccccc1)c1ccccc1	-7	-8	1	-1
COc1ccc(C(c2nnnn2-c2ccc3c(c2)OCCO3)N2CCC(n3c(=O)[nH]c4ccccc43)CC2)cc1 (centres undefined)	-7	2	7	9
